Data as given in PubChem BioAssay (NCATS).
Inconclusive results are not listed. Unless noted, calls follow the shape of the dose curve; as a rule, active = well fitted curve in either direction with a large enough effect (not every such curve was filed as active); inconclusive = small, poorly fitted or top-dose-only effect, or another doubt; inactive = flat fitted curve, though single readings scatter.

Assays:
[1] = AP1 Signaling Pathway (AID 357); settings: ME-180 AP-1-bla reporter, EGF-induced, beta-lactamase ratio, 5 h; at 17.2 µM (top of the series) unless noted;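 also: ME-180 reporter cells stimulated with EGF at its EC50 level; % is scaled to controls: 0 for no effect and ±100 for the full control effect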
Summary of the method: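 AP-1-bla ME-180 cells, Opti-MEM + 0.5% dialyzed FBS, plated overnight 37 °C. Cpd titration + EC50 EGF, 5 h 37 °C. CCF4 2.5 h RT; ex 405, em 460/530 ratio → %activity, AC50.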

[2] = NFAT Signaling Pathway (AID 444); settings: Jurkat NFAT-bla M1, carbachol, beta-lactamase ratio, 5 h; at 17.2 µM (top of the series) unless noted;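 also: carbachol stimulus at about its EC50 of 1 µM final; % is scaled to controls: 0 for no effect and ±100 for the full control effect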
Summary of the method: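 Jurkat cells carrying an NFAT-driven β-lactamase reporter and co-transfected muscarinic M1 receptor were treated with compound plus carbachol (1 uM final, an EC50 level) for 5 h at 37 °C. CCF4 loading followed for 1 h at RT; 460/530 nm ratio gave %activity.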

[3] = Stat Signaling Pathway (AID 446); settings: ME-180 (cervical carcinoma) SIE beta-lactamase reporter, IL-6 stimulated, 5 h; at 17.2 µM (top of the series) unless noted;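 also: ME-180 cervical cancer cells given 40 pM IL-6 alongside compound; SIE-controlled beta-lactamase reporter measured as 460/530 nm FRET emission ratio; % is scaled to controls: 0 for no effect and ±100 for the full control effect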
Summary of the method: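 IL-6/STAT signaling read in ME-180 cells via an SIE beta-lactamase reporter. Stimulus was 40 pM IL-6 (its AC50) for 5 hrs, so both activation and inhibition register.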

[4] = molecular target: Glucocorticoid receptor (Homo sapiens) (UniProt P04150); assay: GR-GFP Redistribution (AID 450;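 active = compounds whose dose series gives a full or clear partial fitted curve of increased nuclear translocation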; also: potency is read from the fitted curve at half-maximal effect)
Glucocorticoid receptor (Homo sapiens), sequence (P04150 whole entry, looked up): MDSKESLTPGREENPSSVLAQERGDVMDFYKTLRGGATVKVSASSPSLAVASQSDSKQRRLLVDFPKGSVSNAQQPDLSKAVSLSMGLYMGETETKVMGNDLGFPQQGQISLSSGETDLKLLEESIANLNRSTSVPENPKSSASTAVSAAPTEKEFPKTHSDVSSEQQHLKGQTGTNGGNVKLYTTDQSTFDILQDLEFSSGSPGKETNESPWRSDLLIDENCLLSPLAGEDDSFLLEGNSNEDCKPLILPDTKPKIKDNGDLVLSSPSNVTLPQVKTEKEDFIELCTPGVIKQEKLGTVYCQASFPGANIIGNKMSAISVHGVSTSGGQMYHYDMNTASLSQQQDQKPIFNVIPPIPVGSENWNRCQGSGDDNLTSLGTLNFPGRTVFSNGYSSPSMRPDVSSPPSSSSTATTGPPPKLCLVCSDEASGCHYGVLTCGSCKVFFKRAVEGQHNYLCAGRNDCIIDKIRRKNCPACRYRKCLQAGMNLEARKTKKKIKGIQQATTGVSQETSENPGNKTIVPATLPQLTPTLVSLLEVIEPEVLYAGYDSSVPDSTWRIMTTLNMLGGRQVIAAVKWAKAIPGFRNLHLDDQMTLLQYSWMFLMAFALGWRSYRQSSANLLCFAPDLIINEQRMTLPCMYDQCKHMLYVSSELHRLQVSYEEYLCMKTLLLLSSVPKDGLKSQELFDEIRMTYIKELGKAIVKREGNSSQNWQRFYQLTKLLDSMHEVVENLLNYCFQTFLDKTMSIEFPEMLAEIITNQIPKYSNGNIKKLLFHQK

O=C(C1CC1(c1ccccc1)c1ccccc1)N1CCOCC1 (stereo not given)
inactive: activity change, negative = inhibition [1] -9.16% | activity change, negative = inhibition [2] 10.4% | activity, negative = inhibition [3] 0.797% | Potency [4] > 20.6 µM

COc1ccccc1N(Cc1cc2cccc(C)c2[nH]c1=O)C(=O)C(C)C
inactive: activity change, negative = inhibition [1] -14.8% | activity change, negative = inhibition [2] 11.3% | activity, negative = inhibition [3] -8.46% | Potency [4] > 20.6 µM

O=C(O)c1ccc(COCC(F)(F)C(F)F)o1
inactive: activity change, negative = inhibition [1] 10.1% | activity change, negative = inhibition [2] 28.1% | activity, negative = inhibition [3] 2.03% | Potency [4] > 20.6 µM

CCOC(=O)c1ccc(-n2c(=O)[nH]c3ccccc3c2=O)cc1
inactive: activity change, negative = inhibition [1] 3.86% | activity change, negative = inhibition [2] 6.82% | activity, negative = inhibition [3] 2.95% | Potency [4] > 20.6 µM

C=C(C)CSC1=C(C#N)C(c2ccsc2)CC(=O)N1 (stereo not given)
inactive: activity change, negative = inhibition [1] -7.58% | activity change, negative = inhibition [2] -0.539% | activity, negative = inhibition [3] -1.45% | Potency [4] > 20.6 µM

COc1ccc(C(=O)N2CCCC(c3ccccc3)C2)cc1 (stereo not given)
inactive: activity change, negative = inhibition [1] -9.81% | activity change, negative = inhibition [2] 18.5% | activity, negative = inhibition [3] 2.57% | Potency [4] > 20.6 µM

CCOC(=O)COc1nc(N(C)C)nc(N(C)C)n1
inactive: activity change, negative = inhibition [1] 5.84% | activity change, negative = inhibition [2] -1.43% | activity, negative = inhibition [3] 8.42% | Potency [4] > 20.6 µM

COc1ccc(C2/C(=C(/O)c3ccccc3)C(=O)C(=O)N2c2ncccn2)cc1OC (stereo not given)
inactive: activity change, negative = inhibition [1] -3.2% | activity change, negative = inhibition [2] -4.09% | activity, negative = inhibition [3] -0.726% | Potency [4] > 20.6 µM

CC(=O)Nc1ccc(OC(=O)CC2SC(=O)NC2=O)cc1 (stereo not given)
inactive: activity change, negative = inhibition [1] 6.63% | activity change, negative = inhibition [2] 11.3% | activity, negative = inhibition [3] 5.85% | Potency [4] > 20.6 µM

CC(=O)N/C(=N/c1nc(C)cc(C)n1)Nc1ccc(NC(C)=O)cc1
inactive: activity change, negative = inhibition [1] -2.08% | activity change, negative = inhibition [2] -3.91% | activity, negative = inhibition [3] -1.02% | Potency [4] > 20.6 µM

CC1(C(=O)CSc2n[nH]c(-c3ccccc3Cl)n2)CCC(=O)O1 (stereo not given)
inactive: activity change, negative = inhibition [1] 6.38% | activity change, negative = inhibition [2] 4.32% | activity, negative = inhibition [3] 0.984% | Potency [4] > 20.6 µM

CCOc1ccc(C2/C(=C(/O)c3ccc(F)cc3)C(=O)C(=O)N2CCCN(C)C)cc1 (stereo not given)
inactive: activity change, negative = inhibition [1] 10.1% | activity change, negative = inhibition [2] 5.42% | activity, negative = inhibition [3] 6.85% | Potency [4] > 20.6 µM

Cn1c(N)c(C#N)c(C#N)c1-c1ccccc1
inactive: activity change, negative = inhibition [1] -21.2% | activity change, negative = inhibition [2] 4.54% | activity, negative = inhibition [3] -8.46% | Potency [4] > 20.6 µM

CCc1nc2n[nH]c(N)c2c2c1CCCC2
inactive: activity change, negative = inhibition [1] -12.2% | activity change, negative = inhibition [2] 1.69% | activity, negative = inhibition [3] -2.34% | Potency [4] > 20.6 µM

Cc1nc(NCCCO)c(C#N)c2c1COC(C)(C)C2
inactive: activity change, negative = inhibition [1] -14.2% | activity change, negative = inhibition [2] 1.02% | activity, negative = inhibition [3] 1.39% | Potency [4] > 20.6 µM

CCOC(=O)c1c(C(C#N)C#N)cc(C)nc1C
inactive: activity change, negative = inhibition [1] 9.21% | activity change, negative = inhibition [2] -6.15% | activity, negative = inhibition [3] 1.48% | Potency [4] > 20.6 µM

Cc1cc(C)nc(N(C#N)S(=O)(=O)c2ccccc2Cl)n1
inactive: activity change, negative = inhibition [1] 0.835% | activity change, negative = inhibition [2] -12.4% | activity, negative = inhibition [3] -19.9% | Potency [4] > 20.6 µM

C=CCN(C)CCCNC(=O)/C=N/O
inactive: activity change, negative = inhibition [1] -0.81% | activity change, negative = inhibition [2] 2.2% | activity, negative = inhibition [3] 3.74% | Potency [4] > 20.6 µM

CC1(C)CC(=O)C2=C(C1)N(Cc1ccco1)C(=O)C2(NC(=O)c1cccnc1)C(F)(F)F (stereo not given)
inactive: activity change, negative = inhibition [1] -3.2% | activity change, negative = inhibition [2] -3.77% | activity, negative = inhibition [3] -9.45% | Potency [4] > 20.6 µM

Cc1ccc(-c2nn(C)c(=O)c3ccccc23)cc1CN1CCOCC1
inactive: activity change, negative = inhibition [1] 16.4% | activity change, negative = inhibition [2] -19.8% | activity, negative = inhibition [3] -0.983% | Potency [4] > 20.6 µM

COC(=O)c1cc(OC)c(OC)cc1N
inactive: activity change, negative = inhibition [1] 0.8% | activity change, negative = inhibition [2] 0.905% | activity, negative = inhibition [3] -0.00836% | Potency [4] > 20.6 µM

OCCNC1=NCCN1
inactive: activity change, negative = inhibition [1] -9.49% | activity change, negative = inhibition [2] 3.37% | activity, negative = inhibition [3] 1.85% | Potency [4] > 20.6 µM

CCOc1cccc(NC(=O)C2CC(=O)NC(=Nc3ccccc3)S2)c1 (stereo not given)
inactive: activity change, negative = inhibition [1] -5.62% | activity change, negative = inhibition [2] 6.96% | activity, negative = inhibition [3] -16.5% | Potency [4] > 20.6 µM

C=CCN=C(C)C1=C(O)CCC1=O
inactive: activity change, negative = inhibition [1] 23.8% | activity change, negative = inhibition [2] -7.26% | activity, negative = inhibition [3] 20.3% | Potency [4] > 20.6 µM

CCCCOc1ccc(C(=O)Nn2cnnc2)cc1
inactive: activity change, negative = inhibition [1] 15.5% | activity change, negative = inhibition [2] 4.61% | activity, negative = inhibition [3] 8.41% | Potency [4] > 20.6 µM
